# According to PubChem BioAssay (EPA / NIEHS):
# Calls of active or inactive are those of the source. Rule for the calls: active = hit-call score of the fitted dose curve at least 0.9, where 1 is the maximum; inactive = score below 0.9.
# Read-out: 3-Hydroxy-3-Methylglutaryl-CoA Synthase 2 (HMGCS2), HMGCS2 (gene 3158)
# Assay: LTEA_HepaRG_HMGCS2: Life Technologies and Expression Analysis (LTEA) Assay for 3-Hydroxy-3-Methylglutaryl-CoA Synthase 2 (HMGCS2) using HepaRG (AID 2283504)
# Details: mRNA level, 48 h; actives raise or lower the signal
# Summary of the method: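 HepaRG, plated 48 h then switched to serum-free induction media; cmpd 8-pt, max 100 uM, 1/2-log, 0.5% DMSO, n=2, 48 h. HMGCS2 mRNA by Fluidigm TaqMan qRT-PCR, ACTB/GAPDH/POLR2A norm; bidirectional fit vs DMSO.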
SMILES,outcome,AC50
Nc1cc2c3c(c1)C(c1ccccc1)=N[C@@H](NC(=O)c1cccnc1)C(=O)N3CC2,inactive,–
c1nc[nH]n1,inactive,–
CCC(C)(C)c1ccc(O)cc1,inactive,–
CCOP(=S)(OCC)SCSCC,inactive,–
CCNc1nc(Cl)nc(NC(C)(C)C)n1,inactive,–
CCOC(=O)c1ccccc1C(=O)OCC,inactive,–
CCOP(=S)(Oc1ccc([N+](=O)[O-])cc1)c1ccccc1 (centres undefined),inactive,–
Nc1ccc(Cl)cc1,inactive,–
Cc1ccc(N)cc1N,inactive,–
CCOc1ccc(C(C)(C)COCc2cccc(Oc3ccccc3)c2)cc1,inactive,–
ClC1=C(Cl)C2(Cl)C3C(Cl)C(Cl)CC3C1(Cl)C2(Cl)Cl (centres undefined),–,31.7 µM (active)
CCCCN(CCCC)N=O,inactive,–
c1ccc(OP(Oc2ccccc2)Oc2ccccc2)cc1,inactive,–
CCC1(c2ccccc2)C(=O)N=C(O)NC1=O (centres undefined),inactive,–
Cc1cccc(N)c1,inactive,–
CC(C)(C)OOC(C)(C)C,inactive,–
CCCCCCCc1ccc(O)cc1,inactive,–
ClC(Cl)c1ccccc1,inactive,–
CCCCN(CCCC)SN(C)C(=O)Oc1cccc2c1OC(C)(C)C2,inactive,–
c1cc2c3c(cccc3c1)CC2,inactive,–
CN(C)C(=O)Cl,inactive,–

# Read-out: Insulin Like Growth Factor 1 (IGF1), IGF1 (gene 3479)
# Assay: LTEA_HepaRG_IGF1: Life Technologies and Expression Analysis (LTEA) Assay for Insulin Like Growth Factor 1 (IGF1) using HepaRG (AID 2283506)
# Details: mRNA level, 48 h; actives raise or lower the signal
# Summary of the method: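 Differentiated human HepaRG cells were dosed for 48 h in serum-free induction medium with 0.5% DMSO, eight half-log concentrations up to 100 uM, in duplicate. IGF1 mRNA was quantified by qRT-PCR normalized to ACTB, GAPDH, POLR2A; bidirectional fitting versus DMSO.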
SMILES,AC50,outcome
Nc1cc2c3c(c1)C(c1ccccc1)=N[C@@H](NC(=O)c1cccnc1)C(=O)N3CC2,11.8 µM (active),–
c1nc[nH]n1,–,inactive
CCC(C)(C)c1ccc(O)cc1,–,inactive
CCOP(=S)(OCC)SCSCC,–,inactive
CCNc1nc(Cl)nc(NC(C)(C)C)n1,13.1 µM (active),–
CCOC(=O)c1ccccc1C(=O)OCC,–,inactive
CCOP(=S)(Oc1ccc([N+](=O)[O-])cc1)c1ccccc1 (centres undefined),–,inactive
Nc1ccc(Cl)cc1,–,inactive
Cc1ccc(N)cc1N,–,inactive
CCOc1ccc(C(C)(C)COCc2cccc(Oc3ccccc3)c2)cc1,12.4 µM (active),–
ClC1=C(Cl)C2(Cl)C3C(Cl)C(Cl)CC3C1(Cl)C2(Cl)Cl (centres undefined),23.5 µM (active),–
CCCCN(CCCC)N=O,–,inactive
c1ccc(OP(Oc2ccccc2)Oc2ccccc2)cc1,–,inactive
CCC1(c2ccccc2)C(=O)N=C(O)NC1=O (centres undefined),–,inactive
Cc1cccc(N)c1,–,inactive
CC(C)(C)OOC(C)(C)C,–,inactive
CCCCCCCc1ccc(O)cc1,–,inactive
ClC(Cl)c1ccccc1,–,inactive
CCCCN(CCCC)SN(C)C(=O)Oc1cccc2c1OC(C)(C)C2,–,inactive
c1cc2c3c(cccc3c1)CC2,–,inactive
CN(C)C(=O)Cl,–,inactive

# Read-out: Intercellular Adhesion Molecule 1 (ICAM1), ICAM1 (gene 3383)
# Assay: LTEA_HepaRG_ICAM1: Life Technologies and Expression Analysis (LTEA) Assay for Intercellular Adhesion Molecule 1 (ICAM1) using HepaRG (AID 2283507)
# Details: mRNA level, 48 h; actives raise or lower the signal
# Summary of the method: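 Readout is qRT-PCR mRNA level, normalized to three housekeeping genes and fitted bidirectionally against 0.5% DMSO vehicle. Human HepaRG cultures received compound for 48 h, top concentration 100 uM with half-log dilutions.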
SMILES,outcome,AC50
Nc1cc2c3c(c1)C(c1ccccc1)=N[C@@H](NC(=O)c1cccnc1)C(=O)N3CC2,inactive,–
c1nc[nH]n1,–,0.112 µM (active)
CCC(C)(C)c1ccc(O)cc1,inactive,–
CCOP(=S)(OCC)SCSCC,inactive,–
CCNc1nc(Cl)nc(NC(C)(C)C)n1,inactive,–
CCOC(=O)c1ccccc1C(=O)OCC,inactive,–
CCOP(=S)(Oc1ccc([N+](=O)[O-])cc1)c1ccccc1 (centres undefined),inactive,–
Nc1ccc(Cl)cc1,inactive,–
Cc1ccc(N)cc1N,inactive,–
CCOc1ccc(C(C)(C)COCc2cccc(Oc3ccccc3)c2)cc1,inactive,–
ClC1=C(Cl)C2(Cl)C3C(Cl)C(Cl)CC3C1(Cl)C2(Cl)Cl (centres undefined),inactive,–
CCCCN(CCCC)N=O,inactive,–
c1ccc(OP(Oc2ccccc2)Oc2ccccc2)cc1,inactive,–
CCC1(c2ccccc2)C(=O)N=C(O)NC1=O (centres undefined),inactive,–
Cc1cccc(N)c1,inactive,–
CC(C)(C)OOC(C)(C)C,inactive,–
CCCCCCCc1ccc(O)cc1,inactive,–
ClC(Cl)c1ccccc1,inactive,–
CCCCN(CCCC)SN(C)C(=O)Oc1cccc2c1OC(C)(C)C2,inactive,–
c1cc2c3c(cccc3c1)CC2,inactive,–
CN(C)C(=O)Cl,inactive,–

# Read-out: Insulin-like growth factor-binding protein 1 (IGFBP1), IGFBP1 (gene 3484)
# Assay: LTEA_HepaRG_IGFBP1: Life Technologies and Expression Analysis (LTEA) Assay for Insulin-like growth factor-binding protein 1 (IGFBP1) using HepaRG (AID 2283508)
# Details: mRNA level, 48 h; actives raise or lower the signal
# Summary of the method: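 Thawed HepaRG cells are plated for 48 h, switched to serum-free induction medium, then dosed in duplicate for another 48 h (100 uM top, half-log steps). Lysates in RLT go to qRT-PCR, and gain or loss of signal is fitted relative to vehicle.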
SMILES,outcome,AC50
Nc1cc2c3c(c1)C(c1ccccc1)=N[C@@H](NC(=O)c1cccnc1)C(=O)N3CC2,inactive,–
c1nc[nH]n1,inactive,–
CCC(C)(C)c1ccc(O)cc1,inactive,–
CCOP(=S)(OCC)SCSCC,inactive,–
CCNc1nc(Cl)nc(NC(C)(C)C)n1,inactive,–
CCOC(=O)c1ccccc1C(=O)OCC,inactive,–
CCOP(=S)(Oc1ccc([N+](=O)[O-])cc1)c1ccccc1 (centres undefined),–,5.97 µM (active)
Nc1ccc(Cl)cc1,inactive,–
Cc1ccc(N)cc1N,inactive,–
CCOc1ccc(C(C)(C)COCc2cccc(Oc3ccccc3)c2)cc1,inactive,–
ClC1=C(Cl)C2(Cl)C3C(Cl)C(Cl)CC3C1(Cl)C2(Cl)Cl (centres undefined),inactive,–
CCCCN(CCCC)N=O,inactive,–
c1ccc(OP(Oc2ccccc2)Oc2ccccc2)cc1,inactive,–
CCC1(c2ccccc2)C(=O)N=C(O)NC1=O (centres undefined),inactive,–
Cc1cccc(N)c1,inactive,–
CC(C)(C)OOC(C)(C)C,inactive,–
CCCCCCCc1ccc(O)cc1,inactive,–
ClC(Cl)c1ccccc1,inactive,–
CCCCN(CCCC)SN(C)C(=O)Oc1cccc2c1OC(C)(C)C2,inactive,–
c1cc2c3c(cccc3c1)CC2,inactive,–
CN(C)C(=O)Cl,inactive,–
